{"source": "PubChem BioAssay (NCATS)", "key": {"[1]": {"biological_target": "Mitogen-activated protein kinase 10 (Mus musculus) (UniProt Q61831)", "test": "JNK3 AlphaScreen Assay (AID 530; active = well fitted curve in either direction with a large enough effect, not every such curve was filed as active;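 also: kinase came from lysate of stimulated human HepG2 cells; signal reports phosphorylation of biotinylated GST-cJun 1-79 at Ser73 with 10 µM ATP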)", "conditions": "JNK3 lysate, c-Jun phosphorylation; series mostly up to 57.1 µM", "procedure,_shortened": "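Room-temperature AlphaScreen kinase assay; pre-activated HepG2 lysate as JNK3 source, biotin-GST-cJun(1-79) substrate, 10 uM ATP, compound 15 min preincubation.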"}, "[2]": {"biological_target": "Cytochrome P450 3A4 (Homo sapiens) (UniProt P08684)", "sequence (P08684 whole entry, looked up)": "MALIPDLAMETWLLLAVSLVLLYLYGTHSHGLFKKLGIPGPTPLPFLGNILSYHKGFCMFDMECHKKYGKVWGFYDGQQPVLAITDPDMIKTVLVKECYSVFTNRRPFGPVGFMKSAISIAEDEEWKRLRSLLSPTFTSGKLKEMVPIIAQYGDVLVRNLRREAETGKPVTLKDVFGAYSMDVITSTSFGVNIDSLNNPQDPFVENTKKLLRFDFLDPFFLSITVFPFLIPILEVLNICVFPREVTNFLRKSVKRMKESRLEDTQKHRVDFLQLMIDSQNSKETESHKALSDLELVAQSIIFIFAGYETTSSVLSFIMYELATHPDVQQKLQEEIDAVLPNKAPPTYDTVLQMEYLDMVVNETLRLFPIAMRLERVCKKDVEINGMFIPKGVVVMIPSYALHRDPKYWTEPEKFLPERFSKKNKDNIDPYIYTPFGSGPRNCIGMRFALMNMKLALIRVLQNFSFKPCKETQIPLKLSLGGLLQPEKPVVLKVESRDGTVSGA", "test": "qHTS Assay for Activators of Cytochrome P450 3A4 (AID 885); also: nearly all actives have a fitted effect of over 65% in size", "conditions": "recombinant CYP3A4, Luciferin-PPXE luminescence, 60 min; series mostly up to 57.1 µM", "procedure,_shortened": "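Steps: enzyme/substrate mix dispensed; compound added, 10 min RT; NADPH regeneration solution added, 60 min RT; luciferin detection buffer stops reaction; 20 min later luminescence measured.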"}, "[3]": {"biological_target": "Lethal(3)malignant brain tumor-like protein 1 (Homo sapiens) (UniProt Q9Y468)", "sequence (Q9Y468 whole entry, looked up)": "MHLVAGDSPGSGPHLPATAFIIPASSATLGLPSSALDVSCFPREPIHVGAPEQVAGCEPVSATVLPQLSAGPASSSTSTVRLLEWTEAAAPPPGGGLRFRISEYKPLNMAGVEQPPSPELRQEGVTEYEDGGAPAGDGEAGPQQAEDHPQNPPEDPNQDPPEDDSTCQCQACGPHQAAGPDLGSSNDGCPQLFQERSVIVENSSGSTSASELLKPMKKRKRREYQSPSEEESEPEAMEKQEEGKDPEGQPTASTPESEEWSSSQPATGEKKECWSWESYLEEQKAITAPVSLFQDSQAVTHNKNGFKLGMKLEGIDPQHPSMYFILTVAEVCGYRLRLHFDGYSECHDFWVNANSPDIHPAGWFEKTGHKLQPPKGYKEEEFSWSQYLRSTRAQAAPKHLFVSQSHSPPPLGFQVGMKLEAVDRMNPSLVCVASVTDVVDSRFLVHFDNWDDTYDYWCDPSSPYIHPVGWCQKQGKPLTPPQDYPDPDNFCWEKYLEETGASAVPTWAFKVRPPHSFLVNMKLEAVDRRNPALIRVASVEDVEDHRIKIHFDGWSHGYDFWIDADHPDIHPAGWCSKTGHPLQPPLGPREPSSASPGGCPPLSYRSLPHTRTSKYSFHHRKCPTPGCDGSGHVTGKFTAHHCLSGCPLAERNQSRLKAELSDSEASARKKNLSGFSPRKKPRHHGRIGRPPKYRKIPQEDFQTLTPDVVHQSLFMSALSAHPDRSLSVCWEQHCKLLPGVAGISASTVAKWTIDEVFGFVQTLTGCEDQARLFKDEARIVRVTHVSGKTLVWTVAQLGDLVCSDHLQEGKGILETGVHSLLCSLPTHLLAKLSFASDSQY", "test": "qHTS Assay for the Inhibitors of L3MBTL1: Hit Validation (AID 540279); also: potency is read from the fitted curve at half-maximal effect; nearly all actives have a fitted effect of over 70% in size", "conditions": "L3MBTL1 methyl-lysine binding inhibition, biochemical qHTS", "procedure,_shortened": "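AlphaScreen displacement: 50 nM L3MBTL1 bound to 75 nM biotin-H3K9me1 peptide for 30 min, compound added for 30 min at room temperature, then beads at 10 ug/mL final for 30 min in the dark. Cefsulodin titration served as intraplate control.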"}, "[4]": {"test": "qHTS Assay for the Inhibitors of L3MBTL1: Hit Validationin AlphaScreen Counterscreen (AID 602224)", "conditions": "signal inhibition; series mostly up to 57.1 µM", "procedure,_shortened": "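Using a biotin-His6 bridge (1 nM) between streptavidin donor and Ni-chelate acceptor beads at 10 ug/mL each, hit compounds were checked for assay-technology artifacts; activity here flags false positives from the primary screen.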"}, "[5]": {"biological_target": "DNA dC->dU-editing enzyme APOBEC-3G (Homo sapiens) (UniProt Q9HC16)", "sequence (Q9HC16 whole entry, looked up)": "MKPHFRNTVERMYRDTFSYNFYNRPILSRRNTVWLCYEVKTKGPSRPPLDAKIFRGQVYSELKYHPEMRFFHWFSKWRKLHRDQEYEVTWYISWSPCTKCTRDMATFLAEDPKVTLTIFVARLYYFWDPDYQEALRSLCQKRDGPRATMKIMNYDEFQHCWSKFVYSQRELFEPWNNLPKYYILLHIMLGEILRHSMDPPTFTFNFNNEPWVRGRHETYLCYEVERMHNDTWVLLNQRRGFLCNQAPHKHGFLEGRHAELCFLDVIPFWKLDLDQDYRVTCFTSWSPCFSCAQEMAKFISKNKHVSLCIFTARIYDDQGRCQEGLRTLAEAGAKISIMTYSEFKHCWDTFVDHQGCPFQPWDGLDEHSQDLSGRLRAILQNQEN", "test": "qHTS for inhibitors of Vif-A3G interactions: Validation (AID 588379)", "conditions": "Vif-A3G protein interaction assay; series mostly up to 46.1 µM", "procedure,_shortened": "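HeLa cells stably expressing Vif and A3G-eYFP, 700 cells/well, incubated overnight at 37 deg C, then exposed to compound overnight at 37 deg C. Inhibition of Vif-mediated degradation read as increased yellow fluorescence (Ex 488/Em 500-530) by laser-scanning cytometry.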"}, "[6]": {"biological_target": "DNA polymerase iota (Homo sapiens) (UniProt Q9UNA4)", "sequence (Q9UNA4 whole entry, looked up)": "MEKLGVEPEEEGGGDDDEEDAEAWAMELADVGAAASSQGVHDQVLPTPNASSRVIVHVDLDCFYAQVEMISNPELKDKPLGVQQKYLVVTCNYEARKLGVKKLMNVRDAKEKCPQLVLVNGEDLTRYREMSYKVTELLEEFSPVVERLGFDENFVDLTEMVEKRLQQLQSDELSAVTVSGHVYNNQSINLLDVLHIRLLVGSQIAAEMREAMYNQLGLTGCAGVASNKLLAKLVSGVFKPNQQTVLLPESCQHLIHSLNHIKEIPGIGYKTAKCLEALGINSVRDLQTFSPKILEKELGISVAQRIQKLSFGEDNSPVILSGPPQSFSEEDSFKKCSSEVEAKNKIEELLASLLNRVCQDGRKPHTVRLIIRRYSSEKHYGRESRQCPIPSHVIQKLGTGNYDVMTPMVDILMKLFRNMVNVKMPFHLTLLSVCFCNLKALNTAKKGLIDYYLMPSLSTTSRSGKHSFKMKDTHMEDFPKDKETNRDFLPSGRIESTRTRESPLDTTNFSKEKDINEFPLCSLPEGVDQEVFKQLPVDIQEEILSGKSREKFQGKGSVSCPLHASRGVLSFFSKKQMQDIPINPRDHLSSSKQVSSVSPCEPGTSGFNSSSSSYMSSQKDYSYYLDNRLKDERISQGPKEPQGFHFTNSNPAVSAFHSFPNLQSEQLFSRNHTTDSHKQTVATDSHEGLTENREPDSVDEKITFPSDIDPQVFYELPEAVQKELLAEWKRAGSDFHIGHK", "test": "qHTS for Inhibitors of Polymerase Iota: Confirmatory Assay for Cherry-picked Compounds (AID 720496); also: potency is read from the fitted curve at half-maximal effect", "conditions": "Pol iota primer extension, TAMRA/BHQ fluorescence", "procedure,_shortened": "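Buffer-only wells, without enzyme, serve as negative control. Test wells hold 10 nM Pol iota preincubated 15 min with compound before 50 nM final fluorogenic DNA substrate is added; signal is read at 0 and 10 min.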"}, "[7]": {"biological_target": "Bifunctional 3'-5' exonuclease/ATP-dependent helicase WRN (Homo sapiens) (UniProt Q14191)", "sequence (Q14191 whole entry, looked up)": "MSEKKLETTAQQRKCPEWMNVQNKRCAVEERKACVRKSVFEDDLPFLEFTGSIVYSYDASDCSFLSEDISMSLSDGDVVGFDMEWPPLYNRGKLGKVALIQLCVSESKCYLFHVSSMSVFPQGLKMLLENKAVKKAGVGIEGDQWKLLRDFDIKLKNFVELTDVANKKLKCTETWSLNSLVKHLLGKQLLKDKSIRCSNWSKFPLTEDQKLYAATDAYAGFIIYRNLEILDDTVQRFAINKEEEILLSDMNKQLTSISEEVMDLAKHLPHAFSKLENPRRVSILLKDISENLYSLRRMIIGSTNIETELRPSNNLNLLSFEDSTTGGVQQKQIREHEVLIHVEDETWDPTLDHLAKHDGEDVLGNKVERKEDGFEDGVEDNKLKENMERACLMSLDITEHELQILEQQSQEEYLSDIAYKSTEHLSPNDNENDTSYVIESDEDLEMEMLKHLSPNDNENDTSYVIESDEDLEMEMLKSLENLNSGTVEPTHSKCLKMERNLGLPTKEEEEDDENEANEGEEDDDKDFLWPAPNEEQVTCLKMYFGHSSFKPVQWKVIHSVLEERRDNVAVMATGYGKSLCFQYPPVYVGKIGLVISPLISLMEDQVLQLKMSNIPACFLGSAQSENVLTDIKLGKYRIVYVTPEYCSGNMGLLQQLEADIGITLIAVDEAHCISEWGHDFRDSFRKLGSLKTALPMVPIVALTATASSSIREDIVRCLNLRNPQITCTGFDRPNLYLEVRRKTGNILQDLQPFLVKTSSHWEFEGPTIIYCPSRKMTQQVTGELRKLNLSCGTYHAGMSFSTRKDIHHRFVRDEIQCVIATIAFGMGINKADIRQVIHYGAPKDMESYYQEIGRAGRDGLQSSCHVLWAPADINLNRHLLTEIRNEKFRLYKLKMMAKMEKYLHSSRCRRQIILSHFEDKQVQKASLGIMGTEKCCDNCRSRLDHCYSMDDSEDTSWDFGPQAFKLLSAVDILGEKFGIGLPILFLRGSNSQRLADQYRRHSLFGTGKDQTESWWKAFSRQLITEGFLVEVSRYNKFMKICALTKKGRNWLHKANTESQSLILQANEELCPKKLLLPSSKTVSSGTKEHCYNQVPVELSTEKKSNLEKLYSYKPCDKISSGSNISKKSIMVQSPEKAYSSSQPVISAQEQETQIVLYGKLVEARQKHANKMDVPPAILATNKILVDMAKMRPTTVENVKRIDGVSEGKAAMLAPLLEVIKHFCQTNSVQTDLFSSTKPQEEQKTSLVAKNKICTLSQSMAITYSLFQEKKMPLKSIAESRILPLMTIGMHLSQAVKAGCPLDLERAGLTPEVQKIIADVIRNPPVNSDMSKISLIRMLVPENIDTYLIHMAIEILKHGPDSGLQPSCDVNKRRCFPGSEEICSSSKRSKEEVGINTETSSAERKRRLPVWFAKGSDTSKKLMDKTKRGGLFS", "test": "qHTS for Inhibitors of WRN Helicase: Confirmatory Assay for Cherry-picked Compounds. (AID 720497); also: potency is read from the fitted curve at half-maximal effect; nearly all actives have a fitted effect of over 65% in size", "conditions": "WRN helicase DNA unwinding, fluorescence kinetic; series mostly up to 57.1 µM", "procedure,_shortened": "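Kinetic fluorescence helicase read-out (525 nm excitation, 598 nm emission) on a forked duplex substrate at 100 nM with 2 mM ATP. Enzyme: 20 nM WRN, exposed to compound for 15 min at room temperature. Responses normalized to buffer-only and positive-control wells.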"}, "[8]": {"biological_target": "DNA polymerase eta (Homo sapiens) (UniProt Q9Y253)", "sequence (Q9Y253 whole entry, looked up)": "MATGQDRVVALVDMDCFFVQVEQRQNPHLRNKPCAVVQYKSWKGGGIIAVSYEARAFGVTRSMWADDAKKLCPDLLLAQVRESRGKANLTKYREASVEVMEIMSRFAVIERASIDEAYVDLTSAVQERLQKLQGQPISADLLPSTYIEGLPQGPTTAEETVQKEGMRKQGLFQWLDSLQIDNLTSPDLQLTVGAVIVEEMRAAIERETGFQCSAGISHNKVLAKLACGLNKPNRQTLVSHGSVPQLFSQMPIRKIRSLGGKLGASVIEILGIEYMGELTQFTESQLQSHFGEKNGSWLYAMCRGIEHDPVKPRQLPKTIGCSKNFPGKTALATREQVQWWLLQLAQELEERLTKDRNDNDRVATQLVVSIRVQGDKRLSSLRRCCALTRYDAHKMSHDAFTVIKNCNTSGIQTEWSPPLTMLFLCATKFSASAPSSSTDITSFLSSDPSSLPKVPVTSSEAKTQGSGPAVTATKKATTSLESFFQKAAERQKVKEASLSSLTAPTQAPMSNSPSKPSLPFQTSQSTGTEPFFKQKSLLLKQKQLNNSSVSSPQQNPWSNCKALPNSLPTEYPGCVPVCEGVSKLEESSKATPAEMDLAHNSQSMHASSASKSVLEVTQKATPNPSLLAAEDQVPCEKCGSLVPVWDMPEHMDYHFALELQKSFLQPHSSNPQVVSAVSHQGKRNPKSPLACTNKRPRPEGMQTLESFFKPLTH", "test": "qHTS for Inhibitors of Polymerase Eta: Confirmatory Assay for Cherry-picked Compounds (AID 720502); also: potency is read from the fitted curve at half-maximal effect", "conditions": "Pol eta primer extension, TAMRA/BHQ fluorescence, 10 min", "procedure,_shortened": "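The reaction starts with 50 nM final labeled DNA substrate added to Pol eta (10 nM) that had sat with compound for 15 min. TAMRA emission at 598 nm is read at 0 and 10 min.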"}, "[9]": {"biological_target": "Flap endonuclease 1 (Homo sapiens) (UniProt P39748)", "sequence (P39748 whole entry, looked up)": "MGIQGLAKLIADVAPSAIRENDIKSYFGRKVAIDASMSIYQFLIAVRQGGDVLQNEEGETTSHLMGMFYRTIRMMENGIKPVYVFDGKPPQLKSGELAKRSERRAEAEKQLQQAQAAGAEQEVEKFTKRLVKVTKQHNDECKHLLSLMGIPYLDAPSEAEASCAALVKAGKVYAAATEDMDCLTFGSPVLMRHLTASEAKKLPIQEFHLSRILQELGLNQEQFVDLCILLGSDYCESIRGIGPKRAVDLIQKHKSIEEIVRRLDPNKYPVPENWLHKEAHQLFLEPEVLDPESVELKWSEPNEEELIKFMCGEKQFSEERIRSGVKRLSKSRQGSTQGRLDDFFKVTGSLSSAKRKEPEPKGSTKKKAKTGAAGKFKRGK", "test": "qHTS Assay for the Inhibitors of FEN1: Confirmatory Assay for Cherry-picked Compounds (AID 720498); also: potency is read from the fitted curve at half-maximal effect; nearly all actives have a fitted effect of over 60% in size", "conditions": "FEN1 flap cleavage, TAMRA/BHQ2 fluorogenic DNA substrate", "procedure,_shortened": "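FEN1 at 10 nM was preincubated with compound for 15 min at room temperature, then 50 nM (final) double-flap DNA substrate was added. TAMRA fluorescence released from the BHQ-2-quenched flap was read at 0 and 15 min (ex 525/em 598 nm).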"}}, "note": "Inconclusive results are not listed. The list shows a part of the results. Entries that show only a call come without a potency. Active and inactive are the calls of the source. Unless noted, calls follow the shape of the dose curve; as a rule, active = well fitted curve in the direction sought with a large enough effect; inconclusive = small, poorly fitted or top-dose-only effect, or another doubt; inactive = no such curve, though single readings can be large; an effect the other way counts as inactive or inconclusive.", "data": [{"smiles": "CCCCCCN(C(=O)CCCCCN1C(=O)NC(c2ccc(-c3ccccc3)cc2)C(C(=O)OCc2ccccc2)=C1C)C(C(=O)NCCCC)c1ccccn1", "note": "(stereo not drawn)", "values": [{"measurement": "outcome", "setting": "[1]", "result": "inactive"}, {"measurement": "Potency", "setting": "[2]", "result": "inactive"}]}, {"smiles": "COc1cccc2c(C)c(C(=O)O)[nH]c12", "values": [{"measurement": "Potency", "setting": "[3]", "result": "5.97 µM (active)"}, {"measurement": "outcome", "setting": "[4]", "result": "inactive"}]}, {"smiles": "CNC(=O)[C@@H]1C[C@H]1[C@@H](NC(=O)CNC(=O)OCc1ccccc1)c1ccccc1", "values": [{"measurement": "outcome", "setting": "[1]", "result": "inactive"}, {"measurement": "Potency", "setting": "[2]", "result": "inactive"}]}, {"smiles": "CC(C)(C)OC(=O)NCCCCCNC(=O)c1[nH]cnc1C(=O)Nc1nccs1", "values": [{"measurement": "Potency", "setting": "[3]", "result": "7.52 µM (active)"}, {"measurement": "outcome", "setting": "[4]", "result": "inactive"}]}, {"smiles": "CC1(C)S[C@H]2[C@@H](NC(=O)C(N)c3ccccc3)C(=O)N2[C@H]1C(=O)O", "note": "(stereo partly drawn)", "values": [{"measurement": "Potency", "setting": "[5]", "result": "inactive"}]}, {"smiles": "CSc1nnc(SCc2nc3sc(C(=O)O)c(C)c3c(=O)[nH]2)s1", "values": [{"measurement": "Potency", "setting": "[3]", "result": "0.532 µM (active)"}, {"measurement": "Potency", "setting": "[6]", "result": "18.9 µM (active)"}, {"measurement": "Potency", "setting": "[7]", "result": "13.6 µM (active)"}, {"measurement": "Potency", "setting": "[8]", "result": "5.36 µM (active)"}]}, {"smiles": "C=C(CO)C1Cc2c(ccc3c2OC2COc4cc(OC)c(OC)cc4C2C3=O)O1", "note": "(stereo not drawn)", "values": [{"measurement": "Potency", "setting": "[5]", "result": "inactive"}]}, {"smiles": "COC(=O)c1ccc(C(NC(=O)OCc2ccccc2)/C(=C/[C@@H](C)C(=O)NCc2nc3ccccc3s2)c2cccnc2)cc1", "note": "(stereo partly drawn)", "values": [{"measurement": "outcome", "setting": "[1]", "result": "inactive"}, {"measurement": "Potency", "setting": "[2]", "result": "inactive"}]}, {"smiles": "COCCNC(=O)Nc1ccc2nc(-c3ccco3)c(-c3ccco3)nc2c1", "values": [{"measurement": "Potency", "setting": "[3]", "result": "1.89 µM (active)"}, {"measurement": "Potency", "setting": "[6]", "result": "7.52 µM (active)"}, {"measurement": "Potency", "setting": "[9]", "result": "19 µM (active)"}, {"measurement": "Potency", "setting": "[8]", "result": "5.36 µM (active)"}]}, {"smiles": "CCCCNC(=O)C(c1ccc(OCC(=O)OC)c(C(=O)OC)c1)N(CCOC)C(=O)CCCCCN1C(=O)NC(c2ccc(-c3ccccc3)cc2)C(C(=O)OCc2ccccc2)=C1C", "note": "(stereo not drawn)", "values": [{"measurement": "outcome", "setting": "[1]", "result": "inactive"}, {"measurement": "Potency", "setting": "[2]", "result": "inactive"}]}, {"smiles": "C=C[C@@H]1CN2CC[C@@H]1C[C@@H]2[C@@H](O)c1ccnc2ccc(OC)cc12", "values": [{"measurement": "Potency", "setting": "[5]", "result": "inactive"}]}]}
